# Measurements: PubChem BioAssay (NCATS)
# Inconclusive results are not listed. Where a call stands in place of a potency, no number is given. Activity calls are given as the source filed them. The call rests on the fitted dose curve; in most records, active means well fitted curve in the direction sought with a large enough effect; inconclusive means small, poorly fitted or top-dose-only effect, or another doubt; inactive means no such curve, though single readings can be large; an effect the other way counts as inactive or inconclusive.
# Experiments:
# [1] = test system: Zika virus NS2B-NS3 protease (linked construct); assay: Primary screen NINDS Rhodamine qHTS for Zika virus inhibitors (AID 1347160); further: potency means the concentration at half of the fitted maximal effect; nearly all actives have a fitted effect of over 55% in size
# Method in brief: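 Kinetic fluorescence (Ex 480 nm, Em 540 nm) over 15 min with 1.5 microM Rhodamine110 peptide and 25 nM linked protease.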
# [2] = OV-KATE Cancer Cell Toxicity qHTS against the NCATS CANVASS Library (AID 1347345)
# Method in brief: (§1)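 ATP content after 72 h treatment, detected by CellTiter-Glo luminescence (15min room-temperature development), reflects cell viability. Wells contained 1000 cells and received compounds at 11 concentrations.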
# [3] = HPAF-II Cancer Cell Toxicity qHTS against the NCATS CANVASS Library (AID 1347346); further: series mostly up to about 38 µM; nearly all actives have a fitted effect of over 55% in size
# Method in brief: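 HPAF-II cells at 1000 cells/well were treated with an 11-point concentration series for 72 hours at 37 degrees C. Viability read by CellTiter-Glo luminescence.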
# [4] = UWB1.289 Cancer Cell Toxicity qHTS against the NCATS CANVASS Library (AID 1347347); further: nearly all actives have a fitted effect of over 60% in size
# Method in brief: as §1
# [5] = OV-SAHO Cancer Cell Toxicity qHTS against the NCATS CANVASS Library (AID 1347348); further: series mostly up to about 38 µM; nearly all actives have a fitted effect of over 55% in size
# Method in brief: as §1
# [6] = Panc-1005 Cancer Cell Toxicity qHTS against the NCATS CANVASS Library (AID 1347349); further: series mostly up to about 38 µM; nearly all actives have a fitted effect of over 60% in size
# Method in brief: as §1
# [7] = SW1088 Cancer Cell Toxicity qHTS against the NCATS CANVASS Library (AID 1347350); further: series mostly up to about 38 µM; nearly all actives have a fitted effect of over 75% in size
# Method in brief: as §1
# [8] = COV-362 Cancer Cell Toxicity qHTS against the NCATS CANVASS Library (AID 1347352); further: series mostly up to about 38 µM
# Method in brief: (§2)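 Cells at 1000/well were given compound 4 h after plating in an 11-point series. Viability was read by CellTiter-Glo luminescence after 72 h at 37 degrees C.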
# [9] = A2780 Cisplatin Sensitive Ovarian Cancer Cell Toxicity qHTS against the NCATS CANVASS Library (AID 1347353); further: nearly all actives have a fitted effect of over 60% in size
# Method in brief: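 A2780 cells, 750/well, settled 4 h at 37 °C, then treated with an 11-point compound series for 72 h. Viability was read as ATPLite luminescence after 10 min at room temperature, with bortezomib as control.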
# [10] = UWB1.289-WTBRCA1 Cancer Cell Toxicity qHTS against the NCATS CANVASS Library (AID 1347354)
# Method in brief: as §2
# [11] = HPAF-II 24hr Apoptosis Induction qHTS against the NCATS CANVASS Library (AID 1347356)
# Method in brief: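 HPAF-II cells (500/well) exposed to compounds in 11-point series for 24 h at 37 degrees C; caspase-3/7 activity read by Caspase-Glo luminescence after 15 min at room temperature. Doxorubicin titration as control.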
# [12] = HEK293 18hr Apoptosis Induction qHTS against the NCATS CANVASS Library (AID 1347357)
# Method in brief: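 Natural products applied to HEK293 for 18 hr; Caspase-Glo 3/7 readout.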
# [13] = HEK293 24hr Apoptosis Induction qHTS against the NCATS CANVASS Library (AID 1347359)
# Method in brief: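 Caspase-3/7 activation measured as luminescence from the DEVD-based Caspase-Glo reagent, 15 min at room temperature, following 24-hour compound treatment of HEK293 cells.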
# [14] = test system: NAD(P)H diaphorase (Clostridium kluyveri); assay: Diaphorse counterscreen qHTS: Assay Interference Panel against the NCATS CANVASS Library (AID 1347362)
# Method in brief: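 Counterscreen for coupling-enzyme interference: resorufin fluorescence from resazurin/NADH turnover, read after 5 min at room temperature. Compounds were tested over an 11-point series after 15 min dark preincubation with diaphorase in PBS-Tween.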
# [15] = target: Luciferin 4-monooxygenase (Photinus pyralis) (UniProt P08659); assay: Firefly luciferase counterscreen qHTS: Assay Interference Panel against the NCATS CANVASS Library (AID 1347363); further: series mostly up to about 57 µM
# Method in brief: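 Luminescence inhibition readout: compounds (11-point qHTS) sat 15 min at room temperature with substrate mix (0.013 mM luciferin and ATP), then firefly luciferase was added and signal read 5 min later.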
# [16] = SDT Cancer Cell Toxicity qHTS against the NCATS CANVASS Library (AID 1347365); further: potency means the concentration at half of the fitted maximal effect; nearly all actives have a fitted effect of over 60% in size
# Method in brief: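 SDT dog glioma cells (500/well) exposed to an 11-point compound series for 72 hr at 37C, 5% CO2. Cytotoxicity read as ATP content by CellTiterGlo luminescence; bortezomib titration as control.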
# [17] = KB-3-1 Cancer Cell Toxicity qHTS against the NCATS CANVASS Library (AID 1347366); further: series mostly up to about 46 µM; nearly all actives have a fitted effect of over 75% in size
# Method in brief: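 Cytotoxicity toward KB-3-1 cells (500/well, DMEM + 10% FBS) was scored by CellTiter-Glo luminescence following 72 hr exposure at 37C, with bortezomib titrated as control.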
# Chain of Luciferin 4-monooxygenase (Photinus pyralis) (P08659 whole entry, looked up): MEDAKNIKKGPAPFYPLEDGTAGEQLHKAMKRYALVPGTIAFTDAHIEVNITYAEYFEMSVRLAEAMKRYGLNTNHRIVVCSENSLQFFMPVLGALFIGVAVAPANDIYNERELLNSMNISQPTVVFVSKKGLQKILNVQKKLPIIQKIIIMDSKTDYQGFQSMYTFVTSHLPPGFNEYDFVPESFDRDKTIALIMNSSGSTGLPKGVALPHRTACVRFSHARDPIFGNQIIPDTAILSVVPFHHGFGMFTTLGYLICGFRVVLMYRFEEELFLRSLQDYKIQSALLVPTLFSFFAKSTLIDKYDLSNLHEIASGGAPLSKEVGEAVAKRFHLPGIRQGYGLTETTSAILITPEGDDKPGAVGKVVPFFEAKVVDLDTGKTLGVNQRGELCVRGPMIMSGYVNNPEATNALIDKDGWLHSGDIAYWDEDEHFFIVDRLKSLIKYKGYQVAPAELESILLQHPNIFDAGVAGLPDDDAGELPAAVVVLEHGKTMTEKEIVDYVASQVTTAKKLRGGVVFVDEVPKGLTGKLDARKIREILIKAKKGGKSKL
compound,measurement,setting,value
C[C@]12CC(O)C3[C@@H](CCC4C[C@@H](O)CC[C@@]43CO)[C@@]1(O)CCC2C1=CC(=O)OC1 (some centres not stated),Potency,[1],62.1 µM (active)
same,Potency,[2],inactive
same,Potency,[3],inactive
same,Potency,[4],inactive
same,Potency,[5],inactive
same,Potency,[6],inactive
same,Potency,[7],inactive
same,Potency,[8],inactive
same,Potency,[9],inactive
same,Potency,[10],inactive
same,outcome,[11],inactive
same,Potency,[12],inactive
same,Potency,[13],inactive
same,outcome,[14],inactive
same,outcome,[15],inactive
same,Potency,[16],2.64 µM (active)
same,Potency,[17],inactive
